This is a sample that favours compounds with a hit; in the whole collection about 12% have one here.
HP1b binding inh – HP1-beta chromodomain-methylated histone interaction inhibition; P83916; AlphaScreen HP1-beta / biotin-H3K9me3 peptide binding; Potency, µM (top dose mostly 114 µM), for the others: top-dose activity change, negative = inhibition, usual class: inhibitors; 390,000 tested, 0.56% active; AID 540317; note: nearly all actives have a fitted effect of over 70% in size
Target sequence (P83916 whole entry, looked up): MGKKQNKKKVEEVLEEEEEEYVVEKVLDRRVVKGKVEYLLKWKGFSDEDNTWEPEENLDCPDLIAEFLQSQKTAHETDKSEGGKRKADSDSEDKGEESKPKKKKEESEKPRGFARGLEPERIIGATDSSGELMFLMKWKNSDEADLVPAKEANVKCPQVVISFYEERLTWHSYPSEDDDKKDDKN
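AlphaScreen: HP1-beta (50 nM) preformed 30 min with biotin-H3(1-18)K9me3 peptide (50 nM) in PBS pH 7.4, 0.01% Tween-20. Compound added for 30 min at RT, then streptavidin donor/nickel chelate acceptor beads (10 ug/mL) for 30 min.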
PLK1 PBD block – PLK1 (human) polo-box domain binding inhibition; P53350; Plk1 PBD binding of FITC phosphopeptide, fluorescence polarization; Potency, µM, for inactives: max response, negative = inhibition, actives largely listed as inhibitors; 360,000 tested, 2.8% active; note: series mostly up to about 57 µM; % is set by controls: 0 for no effect and ±100 for the full control effect; nearly all actives have a fitted effect of over 65% in size
BAZ2B inh – inhibitors of human BAZ2B bromodomain; AlphaScreen BAZ2B-H3K14Ac peptide displacement; AID 504333; Potency, µM (doses to about 114 µM), without a hit: at the top dose activity change, negative = inhibition, most hits filed as inhibitors; 360,000 tested, 4.4% active; Q9UIF8; note: % is set by controls: 0 for no effect and ±100 for the full control effect; nearly all actives have a fitted effect of over 60% in size
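Multi-concentration screen (max 110 uM) measuring displacement of acetylated histone H3 peptide from BAZ2B by AlphaScreen, using 50 nM protein, 50 nM peptide and 10 ug/mL streptavidin donor plus Ni-chelate acceptor beads.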
JMJD2A Tudor – JMJD2A Tudor domain (human) inhibition | O75164 | AlphaScreen JMJD2A-Tudor / H3K4me3 peptide binding | Potency, µM (doses to about 114 µM), without a hit: top-dose activity change, negative = inhibition, hits mostly inhibitors | 390,000 tested, 4.4% active | AID 504339; note: % is set by controls: 0 for no effect and ±100 for the full control effect; nearly all actives have a fitted effect of over 50% in size
Sfp inh – Sfp phosphopantetheinyl transferase inhibition | Q9F4F7 | Biochemical Sfp PPTase activity, qHTS | Potency, µM, for inactives: largest response in the series, negative = inhibition, hits mostly inhibitors | 310,000 tested, 3.5% active | AID 1490;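 note: the enzyme is Sfp with the accession as filed and its product quenches rhodamine fluorescence; 0% = enzyme reaction without inhibitor and -100% = no enzyme wells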
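Fluorescence-quenching assay with 15 nM Sfp, 5 uM rhodamine-CoA and 12.5 uM BHQ-2-labelled ybbR peptide in pH 7.6 Hepes/MgCl2 buffer. Enzyme was pre-incubated with compound for 15 min at room temperature. Rate was taken from the 30-min fluorescence change (525/598 nm).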
G9a block – blocks human histone lysine methyltransferase G9a; Q96KQ7; Potency, µM (top dose mostly 102 µM), inactives show at the highest dose activity, negative = inhibition, hits mostly inhibitors; G9a H3K9 monomethylation, AlphaScreen, 2 h; 350,000 tested, 8.8% active; note: % is set by controls: 0 for no effect and ±100 for the full control effect; nearly all actives have a fitted effect of over 75% in size
Target sequence (Q96KQ7 913-1193 limits assumed): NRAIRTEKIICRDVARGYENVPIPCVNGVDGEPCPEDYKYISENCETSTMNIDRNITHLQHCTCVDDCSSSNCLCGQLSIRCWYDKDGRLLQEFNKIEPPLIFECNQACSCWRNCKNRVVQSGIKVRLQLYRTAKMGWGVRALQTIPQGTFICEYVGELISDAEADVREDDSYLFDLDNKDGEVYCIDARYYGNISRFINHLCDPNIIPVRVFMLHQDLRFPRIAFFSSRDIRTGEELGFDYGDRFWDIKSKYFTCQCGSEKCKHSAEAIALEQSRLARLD
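AlphaScreen read-out: biotin-H3K9 peptide (500 nM) methylation by 20 nM enzyme with 20 uM SAM, 2 h at room temperature after 15 min compound preincubation; anti-monomethyl H3K9 antibody plus donor/acceptor beads, 10 min dark.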
Numbers without * were called inactive; u = inconclusive; x = no result shown; ! = repeats disagree; [ ] = another dose, or the depositor's remark. Calls come from the whole dose curve; as a rule, active = well fitted curve in the direction sought with a large enough effect; inconclusive = small, poorly fitted or top-dose-only effect, or another doubt; inactive = no such curve, though single readings can be large; an effect the other way counts as inactive or inconclusive. Potency is the fitted concentration of half-maximal effect.

SMILES | HP1b binding inh | PLK1 PBD block | BAZ2B inh | JMJD2A Tudor | Sfp inh | G9a block
O=c1[nH]c(=O)n(CCC2=CCCCC2)c(O)c1/C=N/Nc1cccc2ccccc12 | 32µM* | 34µM* | u | -10%[11.4 µM] | -26% | 1.8µM*
CN(C(=O)CNC(=O)OCc1ccccc1)c1ccc(Br)cc1C(=O)c1ccccc1Cl | 20% | 0% | -11% | -14% | 10% | 23%[59 µM]
COc1ccc2c(c1)c(CCN)c(C)n2Cc1ccccc1 | u | -5% | u | u | -15% | 40µM*
NC1CCCCC1N=Cc1c(O)n(CCc2ccc(F)cc2)c(=O)[nH]c1=O (stereo not given) | 25% | -1% | 45µM* | -20% | 3% | 1µM*
CCOP(=S)(OCC)SCn1c(=O)oc2cc(Cl)ccc21 | x | x | x | x | 56µM* | x
O=c1c2ccccc2nc(/C=C\c2cccc(Br)c2)n1-c1ccc(O)cc1 | 30% | x | -1% | -21% | x | 22%[59 µM]
CN1C(=O)/C(=C\c2ccc(Br)s2)C(=O)NC1=S | 8% | 1.2µM* | u | 20µM* | 40µM* | 7.1µM*
O=C(CNC1CCCCC1)N1CCC2(CC1)OCCO2 | u | -6% | u | 3.2µM* | -6% | 35µM*
CN1CC(C(=O)c2ccc(Cl)cc2)C(c2ccc(Cl)cc2Cl)C1 (stereo not given) | -13% | 5% | -18% | -33% | u | u
Nc1ccc2nonc2c1[N+](=O)[O-] | 40% | 19µM* | -23% | -12% | 3% | u
O=C(O[C@@H]1Cc2c(O)cc(O)cc2O[C@@H]1c1cc(O)c(O)c(O)c1)c1cc(O)c(O)c(O)c1 | x | x | 8.9µM* | x | 11µM* | 1.8µM*
COc1ccccc1N1C(=O)NC(=O)C2(Cc3cc(C)ccc3N(C)C2)C1=O (stereo not given) | 30% | -18% | -5% | -30% | -17% | 8.9µM*
N#CC1(c2ccccc2)CCN(C2CC(=O)N(c3ccc(F)cc3)C2=O)CC1 (stereo not given) | 38% | -3% | -6% | -5% | -6% | x
Fc1ccc(C(OCCN2CCN(CCCc3ccccc3)CC2)c2ccc(F)cc2)cc1 | -21% | x | x | 50µM* | 12% | u
CNC(=O)CSP(=S)(OC)OC | 30% | -27% | x | -15% | u | x
CC[C@H](/C=C/[C@@H](C)[C@H]1CC[C@H]2C3CC=C4C[C@@H](O)CC[C@]4(C)C3CC[C@]12C)C(C)C (stereo not given in full) | x | x | x | x | 34% | x
O=C(COc1ccccc1Cl)N1CCN(CCc2ccccn2)CC1 | 61% | x | -31% | 3% | x | 12%[59 µM]
CCOc1cccc(=NC2CCCCC2)c2c(C)n(C)c(C)c12 | u | -3% | u | u | -6% | 50µM*
CCCCCCN1CCN(c2ccc(Cl)cc2)CC1 | u | -5% | 45µM* | u | -23% | u
O=P(Oc1ccccc1)(Oc1ccccc1)c1ccccc1 | 80% | -5% | 0.89µM* | 34% | -17% | x
C=C(C)[C@@]12OC3(c4ccccc4)O[C@@H]1[C@@H]1[C@@H]4O[C@]4(CO)[C@@H](O)[C@]4(O)C(=O)C(C)=C[C@H]4[C@@]1(O3)[C@H](C)[C@H]2OC(=O)/C=C/C=C/c1ccccc1 | x | x | x | x | 0% | x
O=C(OCCCCN1C(=O)c2ccccc2C1=O)c1ccc(Br)o1 | 24% | -22% | -2% | 17%[57.1 µM] | 15% | 28%[59 µM]
CC(C)(C)OC(=O)N1CC[C@H]1COc1cnc[c]([Sn]([CH3])([CH3])[CH3])c1 | x | x | x | x | 12% | 16%[12.7 µM]
O=C(NCc1c(-n2cccc2)sc2c1CCCC2)Nc1cccc(C(F)(F)F)c1 | 51% | x | -18% | -8% | x | -36%[59 µM]
CN(Cc1cccc(-c2ccncc2)c1)C(=O)Oc1ccc([N+](=O)[O-])cc1 | x | -2% | x | x | x | x
SMILES | HP1b binding inh | PLK1 PBD block | BAZ2B inh | JMJD2A Tudor | Sfp inh | G9a block
CCc1ccccc1N1C(=O)/C(=C/c2ccc(N3CCN(C)CC3)o2)C(=O)NC1=S | u | 85% | u | 56µM* | -7% | u
CC1=NN(c2ccccc2)C(=O)/C1=C/c1c(O)[nH]c(=O)[nH]c1=O | 25% | -24% | u | -21% | 4% | 40µM*
N#CC1c2ccccc2-n2nncc2CN1C(=O)CCc1ccccc1 (stereo not given) | 52% | -3% | x | -8% | x | x
CCCCC/C=C\C/C=C\C/C=C\C/C=C\CCCC(=O)N[C@H](C)CO | x | x | x | x | 22µM*! | 1%[59 µM]
NCC(O)c1cc(O)c(O)cc1F (stereo not given) | u | 1% | 1% | 10µM* | x | 9.5µM*!
CC(C)[C@H](NC(=O)[C@H](CC(=O)O)NC(=O)[C@H](Cc1ccccc1)NC(=O)[C@@H](C)NC(=O)[C@@H](N)Cc1ccc(O)cc1)C(=O)N[C@H](C(=O)NCC(N)=O)C(C)C | x | x | x | x | -14% | x
COc1ccccc1N1CCN(C2CCN(C(=O)c3cccs3)CC2)CC1 | -53% | 0% | -34% | 7.1µM* | -11% | 28µM*
O=C(O)CF | x | x | x | x | 33% | x
COc1cccc2c1C13CC[N+]4(CC5CC5)CO[C@]1(CCC(=O)C3)C4C2 | x | x | x | x | 21% | 21%[59 µM]
NC[C@H](CS(=O)(=O)O)c1ccc(Cl)cc1 | x | x | x | x | -10% | x
